PubChem BioAssay (NCI)
The panel holds about 79,000 compounds, 15% with a hit somewhere; the sample as a whole holds those more often. Active and inactive are the calls of the source. Rule as the data show it: active = growth inhibition above about 70%; inactive = the rest.

Tests used:
[1] = NCI Yeast Anticancer Drug Screen. Data for the rad50 strain (AID 155);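 also: 0% = growth of vehicle-only cultures of the same strain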; settings: S. cerevisiae rad50 strain growth inhibition; at 50.0 µM; active compounds read high
Method in brief: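 A DNA repair-deficient yeast mutant serves as the test organism; compound-induced growth inhibition is calculated against vehicle-treated cells.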

[2] = NCI Yeast Anticancer Drug Screen. Data for the mec2-1 strain (AID 157); settings: S. cerevisiae mec2-1 strain, at 50.0 µM, active compounds read high
Method in brief: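 Strain: mec2-1 (DNA repair/cell cycle alteration). Compound exposure, then growth measured; inhibition expressed relative to vehicle.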

[3] = NCI Yeast Anticancer Drug Screen. Data for the sgs1 mgt1 strain (AID 161);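 also: 0% = growth of cultures given vehicle only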; settings: S. cerevisiae sgs1 mgt1 strain, at 50.0 µM, active compounds read high
Method in brief: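 Genetically altered yeast, compound exposure, growth inhibition relative to vehicle.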

[4] = NCI Yeast Anticancer Drug Screen. Data for the cln2 rad14 strain (AID 165);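 also: 0% = growth equal to vehicle treated cultures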; settings: S. cerevisiae cln2 rad14 strain, at 50.0 µM, active compounds read high
Method in brief: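 Compounds are applied to the cln2 rad14 yeast strain, and growth is then compared with that of vehicle-treated cultures to give inhibition.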

[5] = NCI Yeast Anticancer Drug Screen. Data for the bub3 strain (AID 167); settings: S. cerevisiae bub3 mutant strain, at 50.0 µM, active compounds read high
Method in brief: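 Inhibition values come from growth of compound-treated mutant yeast normalised to vehicle-treated controls.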

[6] = NCI Yeast Anticancer Drug Screen. Data for the mlh1 rad18 strain (AID 175); settings: S. cerevisiae mlh1 rad18 strain growth inhibition; at 50.0 µM; active compounds read high
Method in brief: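 Read-out is yeast growth inhibition, calculated against vehicle-only controls. The compound was applied to a strain engineered with DNA damage repair alterations.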

Measured: growth inhibition

O=C(O)Cc1cc(O)c(CC(=O)O)cc1O
inactive: [1] -11.9% | [2] -21.9% | [3] -49.4% | [4] -20.4% | [5] -22.4% | [6] -4.1%

CCOC(=O)CCC1(C(=O)OC)C(=O)CCCCCCCC1C(=O)OC (stereo not given)
inactive: [1] -1.85% | [2] -5.65% | [3] 20.3% | [4] 20.6% | [5] 19.4% | [6] 7.3%

COc1cc2cc3c(c(O)c2c(O)c1/C=C/C(C)C)C(=O)CC(C)(OC(C)=O)C3 (stereo not given)
inactive: [1] 36.3% | [2] 8.95% | [3] 36.5% | [4] 30.4% | [5] 18.8%
active: [6] 74.2%

COc1ccc(C2(C=O)CN(C)CN2)cc1 (stereo not given)
inactive: [1] -7.2% | [2] -3.95% | [3] -14.7% | [4] -21.2% | [5] -13.8% | [6] -7.2%

O=C(NCCNCCO)N/N=C/c1ccccc1
inactive: [1] -0.2% | [2] -34.4% | [3] -15.9% | [4] -7.75% | [5] -39% | [6] -0.65%

CC1CC(C[N+](=O)[O-])CC2(C1)OCCO2 (stereo not given)
inactive: [1] -1.5% | [2] -25.3% | [3] -28.6% | [4] 5.1% | [5] -28.8% | [6] -5.15%

Cn1c(C(=O)NN)cc2cc(OCc3ccccc3)ccc21
inactive: [1] 30.1% | [2] 5.75% | [3] 7.2% | [4] 4.55% | [5] 13.2% | [6] 2.4%

CC(C)N(CCC#N)C(=S)Nc1cccc(C(F)(F)F)c1
inactive: [1] 21.6% | [2] 13.2% | [3] 25.1% | [4] 0.25% | [5] 12.2% | [6] -2.85%

COCCOCCOCCOC(C)=O
inactive: [1] 21.6% | [2] 12.4% | [3] 8.3% | [4] 6.2% | [5] -5.3% | [6] -0.65%

CCO/C(C)=C(/C(C)=O)C(=O)NC1CCCCC1
inactive: [1] -1.65% | [2] 15.5% | [3] -0.1% | [4] 9.75% | [5] -3.25% | [6] -11.2%

COC(=O)CCCc1ccc2c(c1)CC1(C2)Cc2cc3c(cc2C1)CCCC3
inactive: [1] -14.5% | [2] -20.4% | [3] -11.2% | [4] -15.5% | [5] -11.9% | [6] -3.85%

O=c1c2ccccc2sc2nc(CCl)nn12
inactive: [1] 6.2% | [2] 4.25% | [3] 8.2% | [4] 16.8% | [5] 2.05% | [6] 47.2%

COc1ccc2c(c1)CCN1CCCc3ccc(OC)cc3C21 (stereo not given)
inactive: [1] 18.9% | [2] 30.3% | [3] 24.6% | [4] 55.1% | [5] 31.4% | [6] 46.7%

O=[N+]([O-])c1ccc(I)c(I)c1
inactive: [1] -20.8% | [2] -3.8% | [3] 0.1% | [4] -43.2% | [5] -0.45% | [6] 7.85%

C=C1CC(C)(Cn2cnc3c(=O)[nH]cnc32)OC1=O (stereo not given)
inactive: [1] 18.1% | [2] 22.7% | [3] 12.9% | [4] 8% | [5] 16.6% | [6] 21.6%

O=C(c1ccccc1)C1Nc2ccc(Cl)cc2C2C=CCC12 (stereo not given)
inactive: [1] -1.2% | [2] -7.75% | [3] 6.4% | [4] -7.95% | [5] -0.35% | [6] 14.8%

COC(=O)CCC(=O)c1cc(OC)c2cc3ccccc3cc2c1OC
inactive: [1] 9.2% | [2] -10.4% | [3] -2.55% | [4] 5.75% | [5] -17.4% | [6] -15.6%

CCCCCCCCCCCCCCCC(=O)NCC(=O)NC1C(CO)OC(Nc2ncnc3nc[nH]c23)C(O)C1O (stereo not given)
inactive: [1] 61.8% | [2] 19% | [4] 14.7% | [6] -11.7%
active: [3] 82.7% | [5] 76.2%

O=C1c2c(Cl)cccc2C(c2ccccc2)c2cccc(Cl)c21
inactive: [1] 29% | [2] -4.15% | [3] -1.55% | [4] -11.5% | [5] 7.35% | [6] 23.2%

CCCCCCCC(CCCCCCC)(C(=O)OCC)C(=O)OCC
inactive: [1] 7.1% | [2] -1.65% | [3] 9.1% | [4] -37.5% | [5] 0.25% | [6] 0.9%
